The text below walks through data of PubChem BioAssay AID488969 (Vanderbilt High Throughput Screening Facility, 2010).

In all, about 110,000 compounds were measured (“z-score”: median about -0.1, highest 2% from about 2 on). The sample as a whole holds a higher share of the highest values than the screen did. Active and inactive are the calls of the source.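 Rule for the calls: active = z-score in the third read window above 3 or below -3; inactive = the rest.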

The target in this test is Metabotropic glutamate receptor 8 (Rattus norvegicus) (UniProt P70579). The experiment in a line: mGluR8 Gi/Go-coupled signaling modulation – cell-based, rat, thallium flux, HTS, primary screen (AID 488969). The following applies: HEK293 rat mGluR8, GIRK (G protein-gated inwardly rectifying potassium channel) thallium flux, FluoZin2; at 10 µM; stronger effect = higher value; submaximal glutamate (EC20) added with thallium.
Sequence of Metabotropic glutamate receptor 8 (Rattus norvegicus) (P70579 whole entry, looked up): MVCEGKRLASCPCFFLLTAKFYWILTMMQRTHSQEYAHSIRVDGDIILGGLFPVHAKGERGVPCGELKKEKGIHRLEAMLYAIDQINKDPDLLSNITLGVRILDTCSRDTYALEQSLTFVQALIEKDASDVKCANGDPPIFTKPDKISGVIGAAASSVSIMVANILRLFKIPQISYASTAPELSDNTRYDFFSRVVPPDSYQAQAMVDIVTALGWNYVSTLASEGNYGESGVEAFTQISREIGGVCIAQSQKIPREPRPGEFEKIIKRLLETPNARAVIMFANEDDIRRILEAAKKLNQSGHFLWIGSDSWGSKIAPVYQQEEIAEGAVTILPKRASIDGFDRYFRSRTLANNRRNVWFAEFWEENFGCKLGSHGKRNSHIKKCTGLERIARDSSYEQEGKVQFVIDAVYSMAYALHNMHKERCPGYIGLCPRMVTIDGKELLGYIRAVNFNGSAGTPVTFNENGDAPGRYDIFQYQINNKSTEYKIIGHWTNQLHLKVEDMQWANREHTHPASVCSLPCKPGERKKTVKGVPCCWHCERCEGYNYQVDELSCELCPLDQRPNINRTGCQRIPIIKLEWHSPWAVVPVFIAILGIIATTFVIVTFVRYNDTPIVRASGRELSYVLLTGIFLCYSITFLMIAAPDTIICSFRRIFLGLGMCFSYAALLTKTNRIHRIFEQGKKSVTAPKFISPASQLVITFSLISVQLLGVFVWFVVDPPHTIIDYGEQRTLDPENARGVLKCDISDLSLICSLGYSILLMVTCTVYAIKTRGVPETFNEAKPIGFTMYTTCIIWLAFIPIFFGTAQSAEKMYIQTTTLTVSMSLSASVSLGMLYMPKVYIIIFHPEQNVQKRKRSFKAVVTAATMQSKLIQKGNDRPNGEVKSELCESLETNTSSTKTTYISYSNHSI
As to `O=C(O)CCCSCC(=O)Nc1ccccc1`, the z-score was 0.633.

On to `Cc1ccccc1OCC(=O)O/N=C(\N)Cc1ccc(Cl)cc1`, for which the z-score is -0.483.

Compound `COc1ccc(-c2csc(NC(=O)C3CCCCN3S(=O)(=O)c3ccccc3)n2)cc1` (centres undefined) had a z-score of 1.82.

`S=c1[nH]nc(-c2ccccc2)n1/N=C/C=C/c1ccco1` yielded a z-score of 0.28.

Turning to `Cc1ccc(C(=O)Nc2cccnc2)cc1S(=O)(=O)N1CCOCC1`, the z-score was 0.265.

For the compound `Cc1cc(Oc2ccc3ccccc3c2)nc(SCC(=O)c2ccccc2)n1`, the z-score worked out at -0.14.

`N=c1nc(-c2ccccc2)ccn1O`: the z-score was 2.64.

Regarding `Cc1ccc(OCC(=O)Nc2cccc(S(=O)(=O)N3CCCCC3)c2)c([N+](=O)[O-])n1`, the z-score is 0.216.

With `Cc1nc2cc(-c3cccs3)[nH]n2c(=O)c1C`, the z-score amounted to -0.15.

Compound `Cc1ccc2c(Cl)cc(Cl)c(OCC(=O)Nc3cc(S(=O)(=O)N(C)C)ccc3C)c2n1` had a z-score of -0.0675.

As for `COC(CNC(=O)Cn1ncc2ccsc2c1=O)OC`, the z-score was -0.112.

As for `CCOc1ccc(-c2nc(-c3ccc(OC)cc3)no2)cc1OCC`, the z-score came out at 2.87.

`O=C(CSc1cccc2cccnc12)NCc1ccco1` returned a z-score of -0.028.

Compound `CC(C)N1CCC(=NNc2ccc(S(=O)(=O)N3CCOCC3)cc2[N+](=O)[O-])CC1` displayed a z-score of 0.0912.

Regarding `Cc1nccn1CC(O)COc1ccccc1` (centres undefined), the z-score was -0.0583.

Turning to `O=C(NC(=S)Nc1ccc(S(=O)(=O)N2CCCC2)cc1)c1cccs1`, the z-score was 1.1.

Compound `O=C(NC(=S)N1CCN(c2ccc([N+](=O)[O-])cc2Cl)CC1)c1ccco1` displayed a z-score of 1.05.

The compound `Brc1ccc(CN2C3=NCCCN3c3ccccc32)cc1` had a z-score of 0.755.

In turn, `O=C(Nc1ccccc1C(F)(F)F)Nc1cccc2ccccc12` registered a z-score of 0.33.

`CC(=O)/C=C\c1cn(-c2ncc(C(F)(F)F)cc2Cl)c2ccccc12`: the z-score is -0.119.

For `CS(=O)(=O)N(CC(=O)NCc1ccco1)c1cc(C(F)(F)F)ccc1Cl`, the z-score was 0.181.

As to `C=C(C)CNC(=S)N/N=C(\C)c1ccc(-n2ccnc2)cc1`, the z-score is -0.342.

In turn, `Cc1ccccc1OCC(=O)NC(=S)Nc1ccc2c3c(cccc13)CC2` yielded a z-score of 0.22.

Turning to `O=C(NCc1cccs1)c1ccccc1C(=O)NCc1cccs1`, the z-score was -0.214.

On to `CCC(=O)Nc1nc2ccccc2n1CCN(CC)CC`, for which the z-score amounted to -0.0953.

Turning to `CC(C)n1c(=S)[nH]c2ccccc2c1=O`, the z-score was 9.16 (active).

In turn, `N=c1c2c3c(sc2ncn1CCCO)CCCC3` registered a z-score of -0.123.

Compound `COc1ccccc1NC(=O)c1ccc(COc2ccc3c(c2)CCC3)cc1` gave a z-score of -0.228.

`CC(C)NC(=O)c1ccc2c(=O)n(Cc3ccco3)c(=S)[nH]c2c1` yielded a z-score of 0.167.

`Cc1cc(C)c(S(C)(=O)=O)c(Oc2ccccc2C)n1`: the z-score amounted to -0.0363.

In the case of `Nc1nnnn1/N=C/c1ccccc1OCc1ccccc1`, the z-score is -0.208.

As for `CCOc1ccc(/C=C2/C(=O)N(c3ccc(OC)cc3)C(=S)N2CC(=O)OC)cc1OCC`, the z-score amounted to 0.273.

`O=C(CN1CCN(CC(=O)Nc2ccccn2)CC1)Nc1ccccn1` returned a z-score of -0.212.

`N#Cc1ccccc1NC(=O)c1ccccc1OCC(=O)Nc1ccc2c(c1)oc1ccccc12`: the z-score is -0.362.

As to `CCn1c(C)c(C2=CCN(S(=O)(=O)c3ccc(C)cc3)CC2)c2ccccc21`, the z-score is 0.0891.

`COc1ccccc1Nc1nnc(SCC(=O)NC(=O)Nc2ccc3c(c2)OCCO3)s1` had a z-score of -0.138.

In the case of `Clc1cccc(-c2ccc(/C=N/n3cnnc3)o2)c1Cl`, the z-score was 8.91 (active).

Compound `Cc1ccc(NC(=O)COC(=O)CNC(=O)c2cccc([N+](=O)[O-])c2)cc1S(=O)(=O)N1CCCCCC1` registered a z-score of 0.745.

Consider `Cc1c(N(C)C)nc2ccccc2c1N`, for which the z-score turned out to be 2.03.

As for `COC(=O)c1ccccc1NC(=S)NC(NC(=O)c1ccco1)C(Cl)(Cl)Cl` (centres undefined), the z-score is 15.3 (active).

Regarding `CCN(CC)S(=O)(=O)c1ccc(N2CCCCC2)c(NC(=O)/C(C#N)=C/c2ccc(OC)cc2)c1`, the z-score is -0.0436.

With `CC(NS(=O)(=O)c1ccc(CCC(=O)NCc2cccnc2)cc1)c1ccccc1` (centres undefined), the z-score was 0.0386.

Regarding `CSC(=O)NC12CC3CC(CC(C)(C3)C1)C2`, the z-score is 8.08 (active).

`Cc1ccnc(NC(=S)NC(=O)c2ccco2)c1` returned a z-score of 2.

On to `O=C(NCCCN1CCCC1)c1ccc(CSCc2cccc(Cl)c2)o1`, for which the z-score is 3.42 (active).

In turn, `CCOC(=O)C1C(=O)OC2(CCCCC2)C1C(=O)OCC` (centres undefined) registered a z-score of 0.124.

On to `O=C(Cc1ccccc1)NC(=S)Nc1cccc(C(F)(F)F)c1`, for which the z-score was 4.01 (active).

Take `CC(NS(=O)(=O)c1ccccc1)C(=O)Nc1ccc(S(N)(=O)=O)cc1` (centres undefined): the z-score is 0.246.

As for `COC(=O)c1cc(OC)c(OC)cc1NC(=O)Nc1ccc(OC)cc1OC`, the z-score was 3.48 (active).

`COc1ccc(/C=c2\s/c(=C/C(=O)c3ccc(C)cc3)[nH]c2=O)c(OC)c1`: the z-score was 0.0664.

Consider `CC1CCCN(C(=O)CSCC(=O)Nc2nc(-c3cccs3)cs2)C1` (centres undefined), for which the z-score is 0.503.

The compound `CCOC(=O)N1CCN(C(=O)c2ccc3c(=O)n(CCC4=CCCCC4)c(=S)[nH]c3c2)CC1` displayed a z-score of 0.221.

For the compound `COc1ccc2cnn(Cc3ccccc3)c(=O)c2c1OC`, the z-score was 0.037.

Compound `CCCCn1c(SCC(=O)Nc2cc(C)on2)nnc1-c1ccco1` returned a z-score of 1.3.

Regarding `O=C(CC1Nc2ccccc2NC1=O)NCCCN1CCCCCC1` (centres undefined), the z-score is 2.07.

With `CCOc1ccc(C(=O)NC(=S)N(Cc2ccccc2)Cc2ccccc2)cc1`, the z-score was 11.7 (active).

The compound `Cc1nc2cc(Nc3nnc(-c4ccccc4)c4ccccc34)ccc2n1C` came in with a z-score of -0.174.

For the compound `CCOc1ccccc1NC(=O)c1cccc(NC(=O)c2ccco2)c1`, the z-score was -0.729.

`COc1ccc2[nH]c(C)c(C(=O)CN3CC(C)OC(C)C3)c2c1` (centres undefined) yielded a z-score of 2.96.

The compound `COCC(C)n1c(SCC(=O)NNC(=O)c2ccccc2)nc2ccccc2c1=O` (centres undefined) yielded a z-score of -0.346.

Compound `Brc1ccccc1-c1nnc2sc(Cc3ccccc3)nn12` showed a z-score of -2.32.

For the compound `Cc1ccc(-c2nnc(Nc3ccccc3)o2)cc1`, the z-score is 1.1.

Compound `CN(C)S(=O)(=O)N(CC(=O)Nc1ccccc1F)c1ccccc1` returned a z-score of 0.148.

`CCc1nnc(NC(=O)CSc2nc(-c3ccccc3)cc(-c3ccc(OC)cc3)c2C#N)s1` returned a z-score of -0.249.

The compound `COc1ccc(C(=O)Nc2nc3ccc4nc(C)sc4c3s2)cc1` returned a z-score of -0.0988.

For `COc1ccc(OCC(=O)NC(=S)Nc2ccc(S(=O)(=O)Nc3cc(OC)nc(OC)n3)cc2)cc1`, the z-score was -0.254.

Consider `Cc1cc(C)c2c(N)c3ccccc3nc2n1`, for which the z-score was -0.0162.

In turn, `CC(C)Cn1c(-c2csc3c2CCCC3)n[nH]c1=S` registered a z-score of -1.59.

Take `O=C(CSc1cccc2cccc(Cl)c12)NCc1cccs1`: the z-score was 3.5 (active).

As to `CCOc1cc2c(cc1C(C)(C)C)NC(=O)CS2`, the z-score is -0.538.

Consider `CCCC(=O)NC(=S)Nc1cccc(NC(=O)c2ccc(Cl)cc2Cl)c1`, for which the z-score is -0.0719.

`COC(=O)c1cn(CC(=O)N2CCCCC2C)c2ccccc12` (centres undefined) returned a z-score of -0.213.

Compound `Cc1nc2sccn2c(=O)c1Cl` returned a z-score of 0.324.

`CCCCn1nc2cc(C(=O)NCCc3ccc(C)cc3)ccc2c1OCC` had a z-score of -0.356.
